This is a sample that favours compounds with a hit; in the whole collection about 1.2% have one here.
BJeLR lethal: BJeLR cell viability loss. BJeLR (HRASV12) viability, CellTiter-Glo ATP luminescence, 48 h. inhibition, % (concentration not given with the values). actives 0.17% (n = 300,000); in the data active = inhibition above about 50%
PrPC TRFRET: reduces human prion protein on the cell surface; cell surface PrPC, TR-FRET read-out; inhibition, % at 13.8 µM; actives 0.43% (n = 370,000); AID 720596; in the data active = inhibition above about 24%; also: 0% = median of the test wells and 100% = reference compound wells
PrP UTR inh: suppresses PrP 5' UTR mRNA reporter expression | actives 0.35% (n = 340,000) | cell-based PrP 5' UTR mRNA reporter, plate reader | inhibition, % (no concentration beside the values); in the data active = inhibition above about 52%; also: 0 = median of the neutral control wells
SARS 3CLpro inh: SARS-CoV 3CLpro protease inhibition; AID 1706; actives 0.14% (n = 290,000); P0C6X7; inhibition, % at 6 µM; recombinant SARS-CoV 3CLpro, quenched FRET peptide cleavage; in the data active = inhibition above about 12%
PriA SSB inh: K. pneumoniae PriA-SSBct interaction inhibition | AlphaScreen SSBct-PriA binding, biotinylated peptide | inhibition, % at 33 µM | actives 0.6% (n = 430,000) | AID 1272365; in the data active = inhibition mostly above about 37%, no sharp cut-off; inactive = mostly below about 20%;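 also: plate controls were negative control peptide for no effect and reference peptide for full effect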
PrPC TRFRET cf: cell surface PrPC inhibition, TR-FRET confirmation; shares compounds with PrPC TRFRET; cell surface PrPC level; inhibition, % at 13.8 µM; actives 65% (n = 1,500); AID 743200; in the data active = inhibition above about 25%
LD9 cytotox: counter-screen for PrPc inhibitors: cytotoxicity in LD9 cells. actives 29% (n = 1,500). inhibition, % at 13.8 µM. AID 743201. shares compounds with PrPC TRFRET. luminescence viability; in the data active = inhibition above about 9.5%
The depositor's hits bear a star; i = inactive; · = no result given.

SMILES | BJeLR lethal | PrPC TRFRET | PrP UTR inh | SARS 3CLpro inh | PriA SSB inh | PrPC TRFRET cf | LD9 cytotox
COCC(=O)Nc1ccc(N2CCCC2=O)c(OC)c1 | · | · | · | · | -17 | · | ·
CC1=C(O)C(=O)C=C2C1=CC=C1C2(C)CCC2(C)C3CC(C)(C(=O)O)CCC3(C)CCC12C (stereo not given) | · | 62* | 24 | · | -3 | 89* | 98*
CC(=O)Nc1ccc(Nc2nc(-c3ccccc3)nc3ccccc23)cc1 | 3 | 30* | -17 | 4 | -7 | 18 | 17*
Cc1cc2ccccc2n1CCNC(=O)Cc1ccccc1 | 5 | 27* | -8 | -2 | 44* | 14 | -4
O=C(NCc1ccccc1)Nc1c[nH]c2ccccc12 | · | · | · | · | -8 | · | ·
COc1cc(NC(=O)c2ccccc2Cl)c2ncccc2c1 | 0 | -5 | -11 | 3 | -71 | · | ·
CC(=O)Nc1cccc(NC(=O)CSC2=Nc3cccnc3Nc3ccccc32)c1 | · | · | · | · | -8 | · | ·
COC(=O)Cn1cnc2c(-c3cccc(F)c3)csc2c1=O | · | · | · | · | -20 | · | ·
Nc1ccc(N=Nc2ccccc2)c2ccccc12 | 1 | 5 | -21 | 0 | 26 | · | ·
c1ccc2[nH]c(C3CCCO3)nc2c1 (stereo not given) | · | · | · | · | -13 | · | ·
O=C(Nc1ccc2c(c1)OCO2)c1ccc(Br)c(S(=O)(=O)N2CCCC2)c1 | -3 | 25* | -23 | 5 | 3 | 21 | 7
O=C(CSc1nnc(COc2ccc(Cl)cc2)n1Cc1ccco1)Nc1ccc2c(c1)OCO2 | · | 25* | · | · | · | 22 | 3
Cc1ccc(C(=O)Nc2nc(-c3ccccn3)cs2)cc1S(=O)(=O)N1CCOCC1 | · | 25* | 39 | · | 43* | 23 | 3
CN(C)S(=O)(=O)c1cccc(NC(=O)COC(=O)c2cc3ccccc3oc2=O)c1 | -8 | -6 | -75 | -5 | -8 | · | ·
CCCN(CC(=O)Nc1ccccc1C)C(=O)c1ccc2ccccc2n1 | -17 | 2 | -6 | · | -14 | · | ·
Cc1cc(O[C@H]2CCN(C(=O)c3cc(-c4ccc(F)cc4)n[nH]3)C2)cc(=O)o1 | · | · | · | · | -11 | · | ·
CC(C)(C)S(=O)(=O)c1ccc2nn(CC(=O)Nc3ccc(Br)cc3)c(=O)n2n1 | · | · | · | · | -5 | · | ·
Brc1ccc(-c2nnc3sc(CNC4CCCC4)cn23)cc1 | -13 | 46* | -13 | 1 | 0 | 58* | -3
Fc1ccc2[nH]c3c(N4CCc5ccccc5C4)ncnc3c2c1 | 7 | 26* | · | 1 | -2 | 35* | 20*
CCC(C)NC(=O)C(NS(=O)(=O)c1ccc2c(c1)c(=O)n(C)c(=O)n2C)c1ccccc1 (stereo not given) | · | 42* | -14 | -4 | -1 | 8 | -1
CC(=O)Nc1ccc(S(=O)(=O)NCc2ccc3c(c2)cc(C)n3C)cc1 | 4 | 35* | -9 | -7 | 17 | 11 | 3
COc1ccc(-c2nc3c(C)cc(Br)cn3c2Cc2cccc(Cl)c2)cc1OC | · | 26* | · | · | · | 62* | -5
CCOC(=O)N1CCN(S(=O)(=O)c2ccc(C(=O)NNc3nc4c(C)cc(C)cc4s3)cc2)CC1 | -3 | 25* | · | 4 | -6 | 25* | 4
O=c1oc2ccccc2c(O)c1[C@H]1c2ccc(O)cc2Oc2c1c(=O)oc1ccccc21 | 2 | 41* | -22 | 7 | -4 | 57* | -10
Cc1cc(C)c2sc(N(CCN(C)C)C(=O)c3cccs3)nc2c1 | · | · | · | · | 8 | · | ·
SMILES | BJeLR lethal | PrPC TRFRET | PrP UTR inh | SARS 3CLpro inh | PriA SSB inh | PrPC TRFRET cf | LD9 cytotox
Cc1onc(-c2ccccc2Cl)c1C(=O)Nc1nnc(-c2ccc(F)cc2)s1 | 15 | 3 | -23 | 2 | -6 | · | ·
CC(=O)Nc1cccc(NC(=O)CSc2nc(CC(=O)Nc3ccc(F)c(F)c3)cs2)c1 | · | · | · | · | -5 | · | ·
CC(C)(C)C(=O)c1cnc(Nc2ccccc2Cl)s1 | -2 | 28* | -36 | 0 | -13 | 36* | 1
CC(=NNS(=O)(=O)c1ccc(C)cc1)c1ccc(NC(=O)C(F)(F)F)cc1 | · | · | · | · | 4 | · | ·
COc1ccc(C(=O)NCCSc2ccc(C)cc2)cc1 | -2 | 57* | -15 | 0 | -9 | -4 | -6
O=C(Cc1ccccc1)NNc1ccc2ccccc2c1 | 13 | 30* | -32 | 0 | -4 | 13 | 0
Cc1ccnc2c1ccc1cccnc12 | · | 35* | 26 | · | 103* | 38* | 35*
COC(=O)Nc1ccc(S(=O)(=O)N2CCCC(C(=O)N(C)Cc3ccccc3)C2)cc1 (stereo not given) | · | · | · | · | 0 | · | ·
Cc1sc2ncnc(SCC(=O)Nc3ncccc3O)c2c1C | · | 27* | -13 | · | 4 | 32* | 3
COc1ccccc1OCC(=O)OC/C(O)=C(\C#N)c1nc2ccccc2[nH]1 | -6 | 31* | -27 | -1 | 8 | 54* | 64*
Cc1occc1C(=O)N/N=C/c1ccc(OCc2ccccc2)cc1 | -2 | 12 | -23 | -1 | i | · | ·
CC(C)(C)c1csc(NC(=O)Cn2cnc3ccccc3c2=O)n1 | 0 | 35* | -4 | 5 | 3 | 25* | 1
COc1ccc(OC)c(N2C[C@](O)(c3ccc4c(c3)OCCO4)[N+]3=C2SCCC3)c1 | · | · | · | · | -1 | · | ·
O=C1C(=O)N(CC(O)COc2cccc3ccccc23)C(=O)C(=O)N1CC(O)COc1cccc2ccccc12 (stereo not given) | · | · | · | · | -1 | · | ·
O=C(Nc1nnc(CC(c2ccccc2)c2ccccc2)s1)c1ccco1 | 14 | 40* | -8 | 8 | -7 | 42* | -7
CCOC(=O)c1ccc(OCC2c3cc(OC)c(OC)cc3CCN2C(=O)CC2CCCCC2)cc1 (stereo not given) | · | · | · | · | 3 | · | ·
O=C(c1cnn(-c2ccccc2)n1)N1CCC(Cn2ccnc2-c2ccccc2)CC1 | · | · | · | · | 21 | · | ·
COc1ccc(N2CCN(c3oc(COc4ccc(Cl)cc4)nc3C#N)CC2)cc1 | 4 | -4 | -26 | -1 | 17 | · | ·
COc1ccc(-c2nc3c(C)cc(Br)cn3c2CC(C)(C)C)cc1OC | · | 42* | · | · | · | 52* | -4
Cn1cnnc1SCC(=O)c1c(N)n(Cc2ccccc2)c(=O)n(C)c1=O | 3 | 36* | -24 | 0 | -20 | 19 | -7
CCC(CO)Nc1ncnc2c1cnn2-c1ccc(Cl)cc1 (stereo not given) | -13 | 1 | -35 | 2 | -18 | · | ·
Cc1nn(C)cc1CN(C)C(=O)c1cc(-c2ccccc2)nc2ccc(Br)cc12 | -1 | 68* | -4 | 1 | -11 | 81* | 6
Cc1nnc(SCC(=O)Nc2cc(C(N)=O)cc(C(N)=O)c2)n1-c1ccccc1 | -2 | 45* | -11 | 3 | -11 | 29* | -6
COCCN=C1NN=C(c2cc(C)n(CC3CCCO3)c2C)CS1 (stereo not given) | 5 | -8 | 15 | -10 | -7 | · | ·

High-throughput results from PubChem BioAssay.
